Results taken from PubChem BioAssay (NCATS).
Where “and” joins values, the source holds several entries; their conditions need not be identical. Identical values can stand only once. Results filed as inconclusive are left out. More than one record can exist for a structure, and the calls need not agree. Calls of active or inactive are those of the source. Calls come from the whole dose curve; as a rule, active = well fitted curve in the direction sought with a large enough effect; inconclusive = small, poorly fitted or top-dose-only effect, or another doubt; inactive = no such curve, though single readings can be large; an effect the other way counts as inactive or inconclusive.

Tests used:
[1] = biological target: Glutathione peroxidase 1 (Homo sapiens) (UniProt P07203); experiment: Primary qHTS Assay for Inhibitors of Recombinant Selenoprotein Glutathione Peroxidase 1 (GPX1) (AID 1845191); note: nearly all actives have a fitted effect of over 65% in size
Chain of Glutathione peroxidase 1 (Homo sapiens) (P07203 whole entry, looked up): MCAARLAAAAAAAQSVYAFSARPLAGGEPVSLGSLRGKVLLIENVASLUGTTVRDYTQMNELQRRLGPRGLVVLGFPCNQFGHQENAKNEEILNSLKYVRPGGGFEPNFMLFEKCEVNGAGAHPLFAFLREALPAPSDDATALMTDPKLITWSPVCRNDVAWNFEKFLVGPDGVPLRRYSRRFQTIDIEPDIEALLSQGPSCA
Procedure, shortened: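 GPX1 10 nM, GR 100 nM, GSH 1 mM, NADPH 0.5 mM, CHP 0.5 mM (final). 30-min cpd preincubation, RT. Ex340/Em450 read t=0, t=15 min.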

[2] = biological target: Phospholipid hydroperoxide glutathione peroxidase GPX4 (Homo sapiens) (UniProt P36969); experiment: Primary qHTS Assay for Inhibitors of Recombinant Selenoprotein Glutathione Peroxidase 4 (GPX4) (AID 1845192); note: nearly all actives have a fitted effect of over 65% in size; note: potency is the fitted concentration of half-maximal effect; for activity change, negative = inhibition: series mostly up to about 50 µM; % is set by controls: 0 for no effect and ±100 for the full control effect
Chain of Phospholipid hydroperoxide glutathione peroxidase GPX4 (Homo sapiens) (P36969 whole entry, looked up): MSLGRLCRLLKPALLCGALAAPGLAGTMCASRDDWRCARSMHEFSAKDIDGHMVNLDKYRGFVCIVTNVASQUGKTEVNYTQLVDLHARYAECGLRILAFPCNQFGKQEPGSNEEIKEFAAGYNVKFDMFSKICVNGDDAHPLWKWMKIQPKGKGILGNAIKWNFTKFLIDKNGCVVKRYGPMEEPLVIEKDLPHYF
Procedure, shortened: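 qHTS, GR-coupled: GPX4 200 nM + cpd 30 min RT → GSH 1 mM, NADPH 0.5 mM, GR 100 nM → CHP 0.5 mM start; fluor 340/450 at t0 and t15 min; no-enzyme wells as control.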

[3] = biological target: Luciferin 4-monooxygenase (Photinus pyralis) (UniProt P08659); experiment: Primary firefly luciferase (FLuc) qHTS assay for identification of artifact compounds. (AID 1845220); details: outcome: dose series up to 54.1 µM; note: nearly all actives have a fitted effect of over 60% in size;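 for activity change, negative = inhibition: series mostly up to about 54 µM; plate controls were DMSO vehicle for no effect and no enzyme for full effect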
Procedure, shortened: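 Reaction readout was CCD-imaged luminescence, taken 5 min after adding 10 nM purified firefly enzyme to compound-treated wells holding 10 uM luciferin and ATP in pH 7.6 buffer.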

[4] = Primary fluorescence-based thiol-reactive (MSTI) qHTS assay for identification of artifact compounds. (AID 1845221);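 note: series mostly up to about 54 µM; thiol-reactive compounds lower the probe fluorescence signal; nearly all actives have a fitted effect of over 65% in size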
Procedure, shortened: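 In PBS pH 7.4 with 2% DMSO, each compound met 4 uM MSTI for one hour at ambient temperature, shielded from light, before fluorescence detection.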

[5] = tested on: Nanoluciferase (engineered Oplophorus gracilirostris luciferase); experiment: Primary Nanoluciferase (NLuc) qHTS assay for identification of artifact compounds. (AID 1845222);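 note: NLuc secreted into diluted conditioned medium of S16 cells; series mostly up to about 54 µM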
Procedure, shortened: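 Concentration-response data were obtained by luminescence after 5 min with Nano-Glo substrate at 1:100. The enzyme was diluted S16 NLuc-expressing cell medium, preincubated with compound for 15 min at RT. Curves were fitted with a 4-parameter Hill model.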

[6] = Primary redox qHTS assay for identification of artifact compounds. (AID 1845223);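 note: 0% = DMSO and 100% = reference compound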
Procedure, shortened: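 Redox-cycling detection via DTT (250 uM final) oxidation coupled to Amplex Red (25 uM)/HRP (250 mU/mL) in HBSS. 15 min preincubation plus 30 min after DTT, room temperature. Ex/Em 525/598 nm; 4-parameter Hill fit against DMSO and 10 uM DA3003.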

[7] = biological target: Cytochrome P450 3A4 (Homo sapiens) (UniProt P08684); experiment: qHTS for inhibitors of CYP3A4 against the NCATS DSHEA and TCM libraries (AID 1919971);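 note: % is set by controls: 0 for no effect and ±100 for the full control effect; inhibition lowers luminescence from luciferin made by CYP3A4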
Chain of Cytochrome P450 3A4 (Homo sapiens) (P08684 whole entry, looked up, canonical isoform): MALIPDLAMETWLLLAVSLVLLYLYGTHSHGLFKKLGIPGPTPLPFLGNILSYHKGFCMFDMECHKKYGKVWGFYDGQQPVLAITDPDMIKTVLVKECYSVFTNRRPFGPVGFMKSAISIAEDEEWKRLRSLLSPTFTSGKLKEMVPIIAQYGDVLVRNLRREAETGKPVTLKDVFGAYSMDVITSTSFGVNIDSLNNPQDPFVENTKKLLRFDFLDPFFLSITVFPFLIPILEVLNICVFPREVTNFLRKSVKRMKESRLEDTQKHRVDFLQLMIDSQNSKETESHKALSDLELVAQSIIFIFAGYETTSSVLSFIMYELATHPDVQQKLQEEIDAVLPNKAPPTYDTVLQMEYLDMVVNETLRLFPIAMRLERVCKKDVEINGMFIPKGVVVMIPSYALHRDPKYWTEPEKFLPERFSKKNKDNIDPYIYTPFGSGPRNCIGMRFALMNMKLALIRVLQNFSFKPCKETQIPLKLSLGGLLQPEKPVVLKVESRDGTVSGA
Procedure, shortened: (§1)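 Concentration-response screening with isoform-matched pro-luciferin substrates. The CYP reaction was initiated by NADPH regenerating solution and ran 30-45 min in darkness at room temperature.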

[8] = biological target: Cytochrome P450 2C9 (Homo sapiens) (UniProt P11712); experiment: qHTS for inhibitors of CYP2C9 against the NCATS DSHEA and TCM libraries (AID 1919973); note: potency is the fitted concentration of half-maximal effect;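 for activity change, negative = inhibition: luminogenic pro-luciferin CYP2C9 substrate turned into luciferin with NADPH regeneration; series mostly up to about 34 µM; % is set by controls: 0 for no effect and ±100 for the full control effect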
Chain of Cytochrome P450 2C9 (Homo sapiens) (P11712 whole entry, looked up): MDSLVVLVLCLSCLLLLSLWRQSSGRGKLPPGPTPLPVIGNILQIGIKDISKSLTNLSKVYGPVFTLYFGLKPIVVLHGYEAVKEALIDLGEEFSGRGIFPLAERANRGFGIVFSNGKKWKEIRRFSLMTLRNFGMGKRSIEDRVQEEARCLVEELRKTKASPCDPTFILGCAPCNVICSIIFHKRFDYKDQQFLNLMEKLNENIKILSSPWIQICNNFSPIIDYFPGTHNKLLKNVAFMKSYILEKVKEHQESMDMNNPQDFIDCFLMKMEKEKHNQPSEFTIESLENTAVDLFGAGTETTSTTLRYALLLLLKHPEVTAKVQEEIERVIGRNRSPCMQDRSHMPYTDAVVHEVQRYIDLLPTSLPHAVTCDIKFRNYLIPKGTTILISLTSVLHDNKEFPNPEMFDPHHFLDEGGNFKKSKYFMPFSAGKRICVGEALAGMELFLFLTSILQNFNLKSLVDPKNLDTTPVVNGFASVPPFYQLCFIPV
Procedure, shortened: as §1

[9] = biological target: Cytochrome P450 2C19 (Homo sapiens) (UniProt P33261); experiment: qHTS for inhibitors of CYP2C19 against the NCATS DSHEA and TCM libraries (AID 1919974);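 note: luminescence from luciferin released by CYP2C19 oxidation of a pro-luciferin substrate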; note: potency is the fitted concentration of half-maximal effect; for activity change, negative = inhibition: % is set by controls: 0 for no effect and ±100 for the full control effect
Chain of Cytochrome P450 2C19 (Homo sapiens) (P33261 whole entry, looked up): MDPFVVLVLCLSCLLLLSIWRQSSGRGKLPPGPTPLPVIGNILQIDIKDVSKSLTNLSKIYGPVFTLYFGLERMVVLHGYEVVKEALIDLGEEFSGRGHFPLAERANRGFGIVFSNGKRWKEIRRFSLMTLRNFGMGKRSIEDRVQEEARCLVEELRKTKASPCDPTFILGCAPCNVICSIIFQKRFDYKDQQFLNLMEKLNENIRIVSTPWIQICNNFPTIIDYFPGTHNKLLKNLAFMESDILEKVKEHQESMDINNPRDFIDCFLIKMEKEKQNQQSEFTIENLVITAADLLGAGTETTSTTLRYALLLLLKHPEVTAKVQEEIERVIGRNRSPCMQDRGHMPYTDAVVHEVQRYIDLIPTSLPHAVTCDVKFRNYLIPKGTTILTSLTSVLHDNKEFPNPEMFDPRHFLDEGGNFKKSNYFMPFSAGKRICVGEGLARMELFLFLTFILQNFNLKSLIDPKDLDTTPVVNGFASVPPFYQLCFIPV
Procedure, shortened: as §1

[10] = biological target: Cytochrome P450 2D6 (Homo sapiens) (UniProt P10635); experiment: qHTS for inhibitors of CYP2D6 against the NCATS DSHEA and TCM libraries (AID 1919972); note: % is set by controls: 0 for no effect and ±100 for the full control effect
Chain of Cytochrome P450 2D6 (Homo sapiens) (P10635 whole entry, looked up): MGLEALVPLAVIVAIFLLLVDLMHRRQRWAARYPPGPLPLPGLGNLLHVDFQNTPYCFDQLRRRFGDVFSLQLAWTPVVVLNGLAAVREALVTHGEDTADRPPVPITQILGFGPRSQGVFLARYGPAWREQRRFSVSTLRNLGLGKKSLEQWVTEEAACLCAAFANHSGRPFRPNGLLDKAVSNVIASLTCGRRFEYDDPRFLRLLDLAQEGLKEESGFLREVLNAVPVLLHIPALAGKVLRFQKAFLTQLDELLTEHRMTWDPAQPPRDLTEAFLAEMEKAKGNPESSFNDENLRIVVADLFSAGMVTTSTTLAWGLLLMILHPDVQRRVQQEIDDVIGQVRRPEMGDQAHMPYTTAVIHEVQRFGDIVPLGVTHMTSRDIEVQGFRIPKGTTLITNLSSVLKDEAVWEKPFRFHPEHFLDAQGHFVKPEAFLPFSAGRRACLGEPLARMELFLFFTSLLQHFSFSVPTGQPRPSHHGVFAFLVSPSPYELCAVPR
Procedure, shortened: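 CYP2D6 enzyme with pro-luciferin substrate in manufacturer buffer (typically 100 mM KPO4), preincubated 15 min RT with substances (most at 19.5 nM upward); NADPH regeneration system (1x) started 30–45 min RT reaction; P450-Glo luminescence read after 30 min; quinidine as intraplate control.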

CO[C@H]1C[C@@H]2CC[C@@H](C)[C@@](O)(O2)C(=O)C(=O)N2CCCC[C@H]2C(=O)O[C@H]([C@H](C)C[C@@H]2CC[C@@H](OC(=O)C(C)(CO)CO)[C@H](OC)C2)CC(=O)[C@H](C)/C=C(\C)[C@@H](O)[C@@H](OC)C(=O)[C@H](C)C[C@H](C)/C=C/C=C/C=C/1C
inactive: Potency [1] | Potency [2] | outcome [3] | outcome [4] | outcome [5] | outcome [6]

CC/C=C\C/C=C\C/C=C\C/C=C\C/C=C\C/C=C\CCC(=O)O
inactive: Potency [1] | outcome [7] | Potency [8]

CCOC(=O)[C@@H](N)CS
active: Potency [2] 14.1 µM

COc1ccc(C[C@H](C)NC[C@@H](O)c2ccc(O)c(NC=O)c2)cc1
inactive: Potency [1] | Potency [2] | outcome [3] | outcome [4] | outcome [5] | outcome [6]

COC(=O)[C@@H](N)CS
active: Potency [2] 10 µM

CC(=O)Nc1ccc(NC(=S)NC(=O)c2ccc(C(C)(C)C)cc2)cc1
inactive: Potency [1] | Potency [2] | outcome [3] | outcome [4] | outcome [5] | outcome [6]

S=C1SCN(Cc2ccccc2)CN1Cc1ccccc1
active: Potency [2] 15.8 µM

C=C1CC[C@H](O)CC1=C/C=C1\CCC[C@]2(C)[C@@H]([C@H](C)/C=C/[C@H](C)C(C)C)CC[C@@H]12
active: Potency [9] 12.6 µM
inactive: Potency [1] | Potency [2] | outcome [3] | outcome [5]

C[C@]12CC[C@@H]3c4ccc(OC(=O)c5ccccc5)cc4CC[C@H]3[C@@H]1CC[C@@H]2O
inactive: Potency [1] | Potency [2] | outcome [3] | outcome [5] | outcome [6]

C=C1CC[C@H](O)C/C1=C\C=C1/CCC[C@]2(C)[C@@H]([C@H](C)CCCC(C)C)CC[C@@H]12
active: Potency [8] 25.1 µM | Potency [9] 25.1 µM
inactive: Potency [1] | Potency [2]

CC(C)(C)c1ccc(CN2CCN(C(c3ccccc3)c3ccc(Cl)cc3)CC2)cc1 (configuration not stated)
inactive: Potency [1] | Potency [2] | outcome [3] | outcome [4] | outcome [5] | outcome [6]

CC(CN1c2ccccc2Sc2cccnc21)N(C)C (configuration not stated)
inactive: Potency [2]

CCCCCCCCCCCC(=O)OCC(O)CO (configuration not stated)
inactive: Potency [1] | Potency [2] | outcome [7] | outcome [10] | Potency [8]

CCN(CC)CCOc1ccc2nc(N(C)C)sc2c1
inactive: Potency [1] | Potency [2]

CCCCC/C=C\C/C=C\C/C=C\CCCCC(=O)O
active: Potency [2] 8.91 µM
inactive: Potency [1] | activity change, negative = inhibition [7] 10.3% [at 4.27 µM] | activity change, negative = inhibition [10] 3.71% [at 4.27 µM] | activity change, negative = inhibition [8] -2.07% [at 4.27 µM] | activity change, negative = inhibition [9] 19.3% [at 4.27 µM]

CCN(CC)CCOCCOC(=O)C(CC)(CC)c1ccccc1
inactive: Potency [1] | Potency [2] | outcome [3] | outcome [4] | outcome [5] | outcome [6]

C/C(=C\C(=O)OCCCCCCCCC(=O)O)C[C@@H]1OC[C@H](C[C@@H]2O[C@H]2[C@@H](C)[C@H](C)O)[C@@H](O)[C@H]1O
inactive: Potency [1] | Potency [2] | outcome [3] | outcome [4] | outcome [5]

N[C@@H](Cc1cc(I)c(Oc2ccc(O)c(I)c2)c(I)c1)C(=O)O
inactive: Potency [1] | outcome [3] | outcome [4] | outcome [5] | outcome [6]
inactive and 14.1 µM (active): Potency [2]

Cc1ncc(C[n+]2csc(CCO)c2C)c(N)n1
inactive: Potency [1] | Potency [2] | outcome [7] | outcome [10]

Oc1cccc(O)c1O
inactive: Potency [9]

CC[C@H]1OC(=O)C[C@@H](O)[C@H](C)[C@@H](O[C@@H]2O[C@H](C)[C@@H](O[C@H]3C[C@@](C)(O)[C@@H](O)[C@H](C)O3)[C@H](N(C)C)[C@H]2O)[C@@H](CC=O)C[C@@H](C)C(=O)/C=C/C(C)=C/[C@@H]1CO[C@@H]1O[C@H](C)[C@@H](O)[C@@H](OC)[C@H]1OC
inactive: Potency [2]

CC1=CCC2CC1C2(C)C (configuration not stated)
inactive: outcome [7] | outcome [10] | Potency [8]

CC(C)=CCC/C(C)=C/CC/C(C)=C/CC/C(C)=C/CC1=C(C)C(=O)c2ccccc2C1=O
inactive: Potency [1] | outcome [10]
active: Potency [8] 14.1 µM
